Data published in PubChem BioAssay (Tox21).
Inconclusive results are not listed. A call without a number means that no potency is given here. Unmarked numbers belong to inactive results. Activity calls are given as the source filed them. The call rests on the fitted dose curve.

experiment: qHTS assay for small molecules that induce genotoxicity in human embryonic kidney cells expressing luciferase-tagged ATAD5 - cell viability (AID 651634); conditions: HEK293T ATAD5-luc cells viability, CellTiter-Fluor, 15.5 h; series mostly up to 83.3 µM; further: nearly all actives have a fitted effect of over 25% in size
Text: National Center for Advancing Translational Sciences [NCATS]
NIH Chemical Genomics Center [NCGC]
U.S. Environmental Protection Agency [EPA]
National Institutes of Environmental Health Sciences [NIEHS]
National Toxicology Program [NTP]
U.S. Food and Drug Administration [FDA]
Enhanced Level of Genome Instability Gene 1 (ELG1; human ATAD5) protein levels increase in response to various types of DNA damage. Using a luciferase reporter-gene tagged with ElG1, a cell-based assay [developed by Kyungjae Myung, NHGRI, NIH] was used to measure the induction of ATAD5 in human embryonic kidney cells (HEK293T). So, increase in luciferase activity can be used to identify the compounds that cause genetic stress. In addition to genotoxicity, these cells were also used to test for cytotoxicity by measuring the protease activity within live cells.
Tox21 Assay Protocol Summary:
For cytotoxicity screening, 2,000 cells in 5 uL/well were dispensed into white, solid-bottom 1536-well plates using a Multidrop Combi (Thermo Scientific) dispenser. Following transfer of 23 nL compound or DMSO vehicle by a pin tool, the plates were incubated 15.5 hr at 37C and 5% CO2. 1 ul CellTiter-Fluor reagent (Promega, Madison, WI) was then added to each plate and following 30 min incubation at 37C, fluorescence intensity was quantified on a ViewLux CCD-based plate reader.
Potency means the concentration at half of the fitted maximal effect.

Row | SMILES | Potency | activity, negative = cytotoxicity
1 | NC(=O)Cn1c(=O)cc(CCN2CCN(c3nccc4sccc34)CC2)c2ccc(F)cc21 | inactive | –
2 | CC(C)(O)c1ccccc1CC[C@@H](SCC1(CC(=O)O)CC1)c1cccc(/C=C/c2ccc3ccc(Cl)cc3n2)c1 | inactive | –
3 | Cc1nc2ccccn2c(=O)c1CCN1CCC(C(=O)c2ccc(F)cc2)CC1 | inactive | –
4 | CC1=CC(O)CC(C)(C)C1 (stereo not given) | inactive | –
5 | CC(=O)CC(c1ccc([N+](=O)[O-])cc1)c1c(O)c2ccccc2oc1=O (stereo not given) | inactive | –
6 | Nc1ccc(S(=O)(=O)O)c(N)c1 | inactive | –
7 | COCC(O)CO (stereo not given) | inactive | –
8 | CCCCC1C(=O)N(c2ccccc2)N(c2ccc(O)cc2)C1=O (stereo not given) | inactive | –
9 | C1COCO1 | inactive | –
10 | O=C(Nc1ccccc1)Nc1ccccc1 | inactive | –
11 | CO[Si](C)(OC)OC | inactive | –
12 | CC(=O)Nc1ccccc1C | inactive | –
13 | CCCCCCCCCCOS(=O)(=O)O | inactive | –
14 | O=C(O)c1ccc(CO)o1 | inactive | –
15 | C=CCCCCCCCCCCCCCCCC | – | 7.59% [at 8.08 µM]
16 | CC(=O)Oc1ccc(C(=C2CCCCC2)c2ccc(OC(C)=O)cc2)cc1 | inactive | –
17 | N#C/C(=C1/SC[C@@H](c2ccc(Cl)cc2Cl)S1)n1ccnc1 | inactive | –
18 | OCCSc1ccccc1 | inactive | –
19 | OCC1CC=CCC1 (stereo not given) | inactive | –
20 | Fc1c(F)c(F)c(Br)c(F)c1F | inactive | –

Row | SMILES | Potency | activity, negative = cytotoxicity
21 | O=C(O)c1snc(Cl)c1Cl | inactive | –
22 | COCCOC(=O)C1=C(C)NC(C)=C(C(=O)OC/C=C/c2ccccc2)C1c1cccc([N+](=O)[O-])c1 (stereo not given) | inactive | –
23 | CCCCC/C(=C\c1ccccc1)CO | inactive | –
24 | CCCCCC=CCC=CCCCCCCCC(=O)OCC | inactive | –
25 | Cc1nc2ccccc2s1 | inactive | –
26 | CN(C)CCOC1=Cc2ccccc2Sc2ccc(Cl)cc21 | inactive | –
27 | c1ccc(COCc2ccccc2)cc1 | inactive | –
28 | Cc1cc(C(=C2C=CC(=Nc3ccc(S(=O)(=O)O)cc3S(=O)(=O)O)C=C2)c2ccc(Nc3ccc(S(=O)(=O)O)cc3)cc2)ccc1N | inactive | –
29 | Nc1ccc(S(=O)(=O)O)cc1 | inactive | –
30 | CC(Cl)C(Cl)Cl (stereo not given) | inactive | –
31 | CC(N)CN (stereo not given) | inactive | –
32 | CC(=O)[C@H]1CC[C@H]2[C@@H]3C=CC4=CC(=O)CC[C@@]4(C)[C@@H]3CC[C@]12C | inactive | –
33 | ON(Cc1ccccc1)Cc1ccccc1 | inactive | –
34 | CO[C@H]1C=CO[C@@]2(C)Oc3c(C)c(O)c4c(O)c(c5c(c4c3C2=O)=NC2(CCN(CC(C)C)CC2)N=5)NC(=O)/C(C)=C\C=C/[C@H](C)[C@H](O)[C@@H](C)[C@@H](O)[C@@H](C)[C@H](OC(C)=O)[C@@H]1C | 53.3 µM (active) | –
35 | Cc1cc(O)c2c(O)c3c(O)cccc3cc2c1 | inactive | –
36 | CC(C)(C)CC(C)(C)c1ccc(OCCO)cc1 | 54.2 µM (active) | –
37 | C=CC(C)=CCC=C(C)C | inactive | –
38 | CCCC(=O)O[C@]1(C(=O)COC(=O)CC)CC[C@H]2[C@@H]3CCC4=CC(=O)CC[C@]4(C)[C@H]3[C@@H](O)C[C@@]21C | inactive | –
39 | O=C(/C=C/c1ccccc1)OCCCc1ccccc1 | inactive | –
40 | C=CC(=O)NCOCC(C)C | inactive | –
